Results taken from PubChem BioAssay AID2676 (National Center for Advancing Translational Sciences (NCATS), 2010).
Screen size: about 370,000 compounds; about 1,100 (0.3%) were called active. Where a call stands in place of a potency, no number is given. Inconclusive results (about 1%) are left out. The sample holds actives, similar compounds and a random draw of the others, so the mix is not that of the screen. Calls come from the whole dose curve; as a rule, active = well fitted activation curve with a large enough effect; inconclusive = small, poorly fitted or top-dose-only effect; inactive = flat fitted curve, though single readings scatter.

Molecular target: Relaxin receptor 1 (Homo sapiens) (UniProt Q9HBX9)
Assay: qHTS Assay for Agonists of the Relaxin Receptor RXFP1; note: nearly all actives have a fitted effect of over 60% in size
Details: HEK293T-RXFP1 cAMP TR-FRET, 30 min; series mostly up to 57.5 µM
From the text: NIH Chemical Genomics Center [NCGC] NIH Molecular Libraries Probe Production Centers Network [MLPCN] MLPCN Grant: R03 MH085705-01A1 Assay Submitter (PI): Alexander Agoulnik NCGC Assay Overview: The relaxin hormone is involved in the variety of biological functions in normal tissues and diseases. The role of relaxin is well-established in female reproduction and parturition, mammary gland and endometrial development, maintenance of myometrial quiescence during pregnancy. Relaxin signaling through its G protein-coupled receptor (GPCR) RXFP1 results in ECM remodeling through regulation of collagen deposition, cell invasiveness, proliferation and overall tissue homeostasis. […] Recombinant human relaxin (rhRlx) is currently being tested in clinical trials as a protective agent in congestive heart failure, in treating severe preeclampsia, and as an anti-fibrotic agent in systemic sclerosis. Upon relaxin binding RXFP1 activation leads to the activation of adenylate cyclase (AC) via Gs. cAMP will activate PKA, which phosphorylates many signaling proteins. Thus, detection of cAMP increase is an easy and reliable indication of relaxin receptor activation. To screen for agonists of the relaxin receptor, a HEK293T cell line stably transfected with RXFP1 was used. RXFP1 activation was assayed by changes in cAMP levels as detected with a time-resolved fluorescence energy transfer (TR-FRET) cAMP detection kit.
NCGC Assay Protocol Summary: This is a cell-based assay for cAMP second messenger response to screen for agonists of the RXFP1 receptor. The assay was conducted in the presence of a PDE4 inhibitor (Ro 20174). The cells were lysed and the cAMP levels were measured with a TR-FRET cAMP kit. Presence of cAMP in the cell lysate disrupts binding between the cryptate-labeled anti-cAMP and d2-labeled cAMP pair, leading to a decrease in the TR-FRET signal. Data were normalized to the controls for basal activity (buffer only) and 100% activity (29 nM porcine relaxin). The EC50 values were determined from concentration-response data modeled with the standard Hill equation 1536-well assay protocol for the HEK293 RXFP1 cAMP assay: (1) Add 3 ul HEK293 RXFP1 cell culture. 2000 cells/well in DMEM/F12, 10% FBS, 1x Pen/Strep (dispensed offline with MultiDrop Combi). (2) Incubate 16-24 hr at 37C, 5% CO2. (3) Add 1 ul 400uM Ro20174 in DPBS, 0.05% BSA, 0.005% Tween 20. (3) Add 23 nl compounds in DMSO solution. Final concentration was 0.5 - 58 uM. (4) Incubate 30 min at 37C, 5% CO2. (5) Add 1 ul cAMP-d2 in lysis buffer (HTRF cAMP HiRange kit, CisBio). (6) Add 1 ul anti-cAMP antibody-cryptate in lysis buffer (HTRF cAMP HiRange kit, CisBio). (7) Incubate 30 min at room temperature. (6) Detect the assay plate in a ViewLux plate reader (PerkinElmer) with Ex=320 nm, Em1=615 nm and Em2=665 nm. Keywords: relaxin, RXFP1, RXFP2, G-protein coupled receptor, cAMP, agonist, high throughput screening, MLSMR, MLSCN, NIH Roadmap, qHTS and NCGC
Potency is the fitted concentration of half-maximal effect.

Sequence of Relaxin receptor 1 (Homo sapiens) (Q9HBX9 whole entry, looked up): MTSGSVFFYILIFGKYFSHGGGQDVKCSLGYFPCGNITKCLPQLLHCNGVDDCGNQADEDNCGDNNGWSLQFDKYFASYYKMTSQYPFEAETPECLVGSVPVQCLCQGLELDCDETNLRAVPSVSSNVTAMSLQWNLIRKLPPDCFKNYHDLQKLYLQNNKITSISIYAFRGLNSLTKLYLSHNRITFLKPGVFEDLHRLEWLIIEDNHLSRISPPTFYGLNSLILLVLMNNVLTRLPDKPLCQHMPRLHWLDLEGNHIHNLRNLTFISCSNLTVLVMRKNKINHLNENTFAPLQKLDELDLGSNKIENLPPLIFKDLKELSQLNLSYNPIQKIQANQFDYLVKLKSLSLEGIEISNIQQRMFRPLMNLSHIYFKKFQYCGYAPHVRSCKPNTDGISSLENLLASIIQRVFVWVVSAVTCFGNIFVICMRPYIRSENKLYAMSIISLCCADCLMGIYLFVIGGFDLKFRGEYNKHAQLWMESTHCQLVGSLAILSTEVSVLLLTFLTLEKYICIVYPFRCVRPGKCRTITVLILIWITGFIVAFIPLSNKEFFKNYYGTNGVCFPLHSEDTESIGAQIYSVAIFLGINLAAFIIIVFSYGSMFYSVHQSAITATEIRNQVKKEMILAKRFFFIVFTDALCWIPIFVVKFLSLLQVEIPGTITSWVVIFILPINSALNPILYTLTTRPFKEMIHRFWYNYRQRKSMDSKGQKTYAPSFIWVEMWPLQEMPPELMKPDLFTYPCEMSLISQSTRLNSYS

Structure (SMILES)	Potency
COc1ccc(NC(=O)NC(C)c2c(-n3cccc3)sc(C)c2C)cc1OC (centres undefined)	inactive
O=C(CSc1nccn1C1CCCC1)Nc1cc(C(F)(F)F)ccc1Cl	inactive
COc1ccc(S(=O)(=O)NCC(c2ccc(N(C)C)cc2)N2CCCC2)cc1 (centres undefined)	inactive
Cc1ccc(NC(=O)CCCn2c(=O)c3cccn3c3ccccc32)cc1Cl	inactive
CCOC(=O)c1ccc(NC(=O)CSc2nc3c([nH]c4ccccc43)c(=O)n2C)cc1	inactive
CCCC(=O)Nc1ncnc2c1ncn2[C@@H]1O[C@@H]2OP(=O)(O)OC[C@H]2[C@H]1OC(=O)CCC	0.631 µM (active)
CC(=O)c1ccc(NC(=O)CCc2nc(-c3ccc(C)cc3)no2)cc1	inactive
COc1ccccc1OCC(=O)Nc1nnc2n1CCS2	inactive
COc1ccc(-c2noc(-c3ccc(N4CCN(c5ccccc5)CC4)c([N+](=O)[O-])c3)n2)cc1OC	inactive
Cc1ccccc1CSc1nc(-c2ccccc2)nc2c1Cc1c(CO)cnc(C)c1O2	inactive
CCOc1ccc(C2C(=O)N(C3CCCCC3)CC(=O)N2CCC2=CCCCC2)cc1OC (centres undefined)	inactive
CCOC(=O)c1sc(=NC(=O)/C=C/c2cccs2)n(C)c1C	inactive
Cc1ccc(C)n1-c1nnc(N2CCC(C(=O)NCc3ccccc3Cl)CC2)s1	inactive
NS(=O)(=O)c1ccc(CCNC(=O)CCCCCn2c(=O)[nH]c3ccccc3c2=O)cc1	inactive
N#Cc1nc(/C=C/c2ccc(F)cc2)oc1NC1CCCCC1	inactive
CCCS(=O)(=O)c1c(Nc2ccccc2C)sc(C(=O)c2ccccc2)c1N	inactive
Cc1ccc(CCNC(=O)c2ccc3c(c2)nc2n3CCC(C)C2)cc1 (centres undefined)	inactive
Cc1ccc(CNC(=O)CCc2c(C)nc3nc(CNC(=O)OC(C)(C)C)nn3c2C)cc1	inactive
CC(=O)N1CCCc2ccc(NS(=O)(=O)c3ccc(F)cc3F)cc21	inactive
Cc1c(C)n(Cc2ccc(Cl)cc2)c2ccc(C(=O)NCCc3ccc(S(N)(=O)=O)cc3)cc12	inactive
COc1cccc(Cn2c(CNS(=O)(=O)c3ccc(Cl)s3)nc3cccnc32)c1	inactive
Cc1cc(C)cc(OCC(=O)Nc2nc(-c3ccc(F)cc3)ns2)c1	inactive
O=C(CN1C(=O)COc2ccc(S(=O)(=O)N3CCCCCC3)cc21)N1CCN(c2cccc(C(F)(F)F)c2)CC1	inactive
Cc1nn(C(=O)c2c(F)cccc2F)c(C)c1S(=O)(=O)N1CCOCC1	inactive
C#CC(C)(C)NC(=O)CSc1nc2c(c(=O)n(C)c(=O)n2C)n1CCCC	inactive

Structure (SMILES)	Potency
O=C(CN1CCN(Cc2ccc(Cl)cc2)C1=O)NCc1ccc(F)cc1	inactive
Cc1nnc(SCc2cccc(Cl)c2)n(N)c1=O	inactive
CCOC(=O)c1sc(=NC(=O)c2ccc(Br)cc2)n(C)c1C	17.8 µM (active)
CC(C)(C)C1CCc2c(sc(NC(=O)c3ccccc3F)c2C(=O)N2CCCCC2)C1 (centres undefined)	inactive
CC(C)c1ccc(NC(=O)c2ccc(Cn3nc(N4CCN(c5ccccc5)CC4)ccc3=O)o2)cc1	inactive
O=C1CN(C(=O)Nc2ccccc2C(F)(F)F)C(c2ccccc2)c2c(sc3c2CCCC3)N1 (centres undefined)	inactive
COc1ccc(CCNC(=O)CCCCn2c(=O)c3ccccc3n(Cc3ccccc3C)c2=O)cc1OC	inactive
CCN1CCN(Cc2c(O)ccc3oc(C)c(C(=O)Nc4ccc(C)cc4C)c23)CC1	inactive
CCCC(=O)Nc1cc2nn(-c3ccccc3)nc2cc1C	inactive
Cc1nn2c(=O)cc(COC(=O)c3cccc(NC(=O)COc4ccccc4Cl)c3)nc2s1	inactive
CC1(C)Cc2nc3sc4c(SCC(=O)NC(c5ccccc5)c5ccccc5)ncnc4c3cc2CO1	3.16 µM (active)
O=C(Nc1ccccc1Br)c1cc(CN2CCCC2)on1	inactive
Fc1ccc(Nc2nc(SCc3ccccc3Cl)nc3ccccc23)cc1	inactive
Cc1cc2c(cc3c(SCc4nc(-c5ccccc5)oc4C)nnc(C)n32)o1	inactive
CCCCn1c(SCC(=O)N2CCOCC2)nc2c1c(=O)n(C)c(=O)n2C	15.8 µM (active)
COc1ccc(C(=O)COC(=O)Cn2cnc3c2c(=O)n(C)c(=O)n3C)c(OC)c1	15.8 µM (active)
Cc1cc2c(cc3c(SCc4cccc(Cl)c4)nnc(C)n32)o1	22.4 µM (active)
COc1ccccc1-c1nnc(C2CCN(C(=O)c3ccc(Cl)cc3)CC2)o1	inactive
O=C(COc1ccc2c3c(c(=O)oc2c1)CCC3)NC1CCCCC1	inactive
COC(=O)c1ccc(CSc2ccc3nnc(-c4ccccc4)n3n2)o1	inactive
COCCNC(=O)c1cc(-c2cccc(Cl)c2)on1	inactive
CCOc1ccc(S(=O)(=O)N(CC(=O)NCCSCc2ccc(C)cc2)c2ccccc2)cc1	inactive
CCCn1c(=N)n(CC(O)COc2ccccc2OC)c2ccccc21 (centres undefined)	inactive
COc1cccc(-n2cc(C(=O)NCc3cccc(Cl)c3)c3ccccc3c2=O)c1	inactive
